# Measured values published in ChEMBL document CHEMBL3433997, “St. Jude Leishmania screening dataset” (2016).
# Experiments:
# Format in all cases: functional
# [1] = biological target: Solute carrier family 2, facilitated glucose transporter member 1 (Homo sapiens) (UniProt P11166); assay: ST_JUDE_LEISH: Cytotoxicity at 2uM final concentration against transgenic Leishmania Mexicana promastigotes LmGLUT1 that are glucose transport deficient and complemented with the human glucose transporter GLUT1. Activity is measured by DNA content using SYBR green in vitro
# Solute carrier family 2, facilitated glucose transporter member 1 (Homo sapiens), sequence (P11166 whole entry): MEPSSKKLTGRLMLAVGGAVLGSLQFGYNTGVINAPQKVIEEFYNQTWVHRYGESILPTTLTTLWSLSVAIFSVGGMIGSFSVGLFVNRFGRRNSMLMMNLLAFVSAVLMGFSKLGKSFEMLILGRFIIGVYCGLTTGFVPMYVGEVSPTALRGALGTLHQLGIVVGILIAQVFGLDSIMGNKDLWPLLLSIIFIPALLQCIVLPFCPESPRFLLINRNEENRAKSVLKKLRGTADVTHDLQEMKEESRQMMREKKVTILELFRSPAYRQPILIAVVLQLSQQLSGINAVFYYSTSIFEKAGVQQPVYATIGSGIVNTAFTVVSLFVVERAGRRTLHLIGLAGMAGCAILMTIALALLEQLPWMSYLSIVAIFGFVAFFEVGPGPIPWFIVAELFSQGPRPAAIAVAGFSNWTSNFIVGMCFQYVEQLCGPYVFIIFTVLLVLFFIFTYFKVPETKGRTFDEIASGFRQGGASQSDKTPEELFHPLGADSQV
# [2] = biological target: Hexose transporter 1 (Plasmodium falciparum) (UniProt O97467); assay: ST_JUDE_LEISH: Cytotoxicity at 2uM final concentration against transgenic Leishmania Mexicana promastigotes LmPfHT that are glucose transport deficient and complemented with the Plasmodium falciparum hexose transporter. Activity is measured by DNA content using SYBR green in vitro
# [3] = biological target: Glucose transporter (Leishmania mexicana) (UniProt O61059); assay: ST_JUDE_LEISH: Cytotoxicity at 2uM final concentration against transgenic Leishmania Mexicana promastigotes LmGT2 that are glucose transport deficient and complemented with the L. Mexicana glucose transporter 2. Activity is measured by DNA content using SYBR green in vitro
Compound,inhibition [1] [%],inhibition [2] [%],inhibition [3] [%]
CC(=O)N(C)c1cccc(C(=O)Nc2cccc(-c3ccc(-c4nc5cc(C(F)(F)F)ccc5[nH]4)cc3)c2)c1,4.32,4.03,4.63
O=C(NCC1CCN(CC2CCCCC2)C1)c1cc(-c2cccc(Cl)c2)cs1 (stereo not drawn),2.86,1.57,1.14
O=S(=O)(NCCN1CCCC1)c1cccc(-c2cccc(CNCc3ccccc3)c2)c1,20,17.2,11.7
CCOC(=O)C(=CNc1ccc(Cc2cnc(N)nc2N)cc1CC)C(=O)OCC,2.65,2.16,-3.12
O=C(/C=C/c1ccc(Cl)c(Cl)c1)NCCCCCN1CCC(c2c[nH]c3cc(O)ccc23)CC1,9.77,8.43,7.41
Cc1nnsc1C(=O)Nc1ccc(-c2ccc(-c3nc4cccc(C)c4[nH]3)s2)cc1,5.61,2.76,2.44
CCN(CCCN1CCCCC1)c1cc(C)nc(Nc2ccc(C)c(C)c2)n1,4.78,5.75,4.45
CCCc1cn2c3c(cc(C(=O)N[C@@H](Cc4ccccc4)[C@H](O)CNC4CCCCC4)cc13)N(CC)S(=O)(=O)CC2,0.5,0.94,-0.79
c1ccc(-n2ncc(CNCc3ccc(-c4ccc(-c5nc6ccccc6[nH]5)s4)cc3)n2)cc1,2.35,2.45,0.43
COc1ccc2nccc(N/N=C/c3ccccc3[N+](=O)[O-])c2c1,2.92,4.3,0.03
CN1CC[C@@H](Oc2cc(C(=O)NCc3ccc(Cl)c(Cl)c3)ccc2C(F)(F)F)C1,-0.85,-1.04,0.48
CS(=O)(=O)CCNCc1cccc(-c2cc3c(Nc4ccc(OCc5cccc(F)c5)c(Cl)c4)ncnc3s2)c1,-0.25,-0.11,-2.47
CN1CCN(c2ccnc3ccc(NC(=O)Nc4ccc(-c5ccccc5)cc4)cc23)CC1,3.26,2.25,2.96
CCN(CC)CCOc1ccc(NC(=O)c2oc3ccccc3c2C=Cc2ccccc2)cc1,4.92,-0.45,0.81
COc1ccc2c(NN=Cc3cccc(Cl)c3)ccnc2c1,0.29,0.23,-0.9
Cc1csc(-c2nonc2NC(=O)COc2ccccc2C(C)C)n1,2.07,-1.84,2.3
